Compound activity (PubChem BioAssay)
Most compounds without a hit are left out; they make up all but 4.8% or so of the library.
SMARCA2 act: increases SMARCA2 function in MMTV reporter cells; MG213 cells, MMTV-luciferase reporter, dexamethasone, overnight; activation, % at 9.1 µM; hit rate 1% among 370,000; in the data active means activation above about 7.8%;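 further: 0% = vehicle wells and 100% = reference activator wells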
ssDAF-12 act: S. stercoralis DAF-12 activation, primary screen | activation, % at 6.8 µM | HEK293 ssDAF-12/GRIP1 lit1-tk-luc reporter, luminescence; % of 3 µM dafachronic acid response | hit rate 1% among 370,000;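 active means activation above the mean over all tested compounds plus 3 SD, cut at about 0.9% in these data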;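 further: 0% = DMSO-only wells and 100% = 3 µM delta7-dafachronic acid wells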
DAX1 inh-1: blocks DAX1 repression of SF-1 activated StAR promoter; AID 652010; hit rate 1.1% among 370,000; inhibition, % at 6.8 µM; HEK293T StAR-luciferase reporter, SF-1/DAX-1 repression relief;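 active means inhibition above the mean over all tested compounds plus 3 SD, cut at about 3.6% in these data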;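 further: 0% = DAX-1 cells with DMSO and 100% = cells lacking DAX-1 with DMSO; higher inhibition means more luminescence from relief of DAX-1 repression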
hgDAF12 agonist: agonists of H. glycines DAF-12 nuclear receptor | HEK293 GAL4-hgDAF12 UAS-luciferase reporter, agonist luminescence; normalized to butyrate control | activation, % at 6.8 µM | hit rate 1.8% among 370,000;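 active means activation above a cutoff set at the mean of all screened compounds plus 3 SD, cut at about 10% in these data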;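 further: 0% = DMSO wells and 100% = sodium butyrate wells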
DAX1 inh-2: inhibitors of human orphan nuclear receptor DAX1 (NR0B1). inhibition, % at 6.75 µM. P51843. HEK293 Gal4-DAX1 luciferase reporter, luminescence. hit rate 0.99% among 340,000;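 active means inhibition above the mean over all tested compounds plus 3 SD, cut at about 4.2% in these data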;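 further: 0% = DAX1-transfected cells with DMSO and 100% = empty-vector control cells with DMSO; inhibition shows as a rise in luminescence from relieved DAX1 repression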
Target sequence (P51843 207-470 limits assumed): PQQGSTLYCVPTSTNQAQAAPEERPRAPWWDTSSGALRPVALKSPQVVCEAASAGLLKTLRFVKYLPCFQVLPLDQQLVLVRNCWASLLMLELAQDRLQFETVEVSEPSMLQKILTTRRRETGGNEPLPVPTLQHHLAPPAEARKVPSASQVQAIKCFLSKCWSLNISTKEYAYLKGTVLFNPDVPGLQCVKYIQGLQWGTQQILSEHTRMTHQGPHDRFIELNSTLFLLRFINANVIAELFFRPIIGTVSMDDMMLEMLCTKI
hcDAF12 agonist: activators of H. contortus DAF-12 nuclear receptor; HEK293 hcDAF-12 lit1-tk-luc reporter, luminescence; 0% DMSO, 100% Δ7-dafachronic acid; activation, % at 6.8 µM; hit rate 1.4% among 370,000;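 active means activation above the mean of all tested compounds plus 3 SD, cut at about 5.5% in these data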;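 further: 100% = response to 3 µM Δ7-dafachronic acid high control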
SMARCA2 act conf: SMARCA2 activation, confirmation screen; AID 652260; shares compounds with SMARCA2 act; hit rate 30% among 3,500; MG213 cells, MMTV-luciferase with dexamethasone, luminescence, overnight; MG213 cells expressing E1A, Rb sequestered; DMSO wells 0%, reference activator 100%; activation, % at 9.1 µM;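 active means activation above its plate's cutoff, the mean activation of tested wells plus 3 SD, cut at about 7.9% in these data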
VP16 Luc act: GAL4-VP16 reporter activation counter-screen | shares compounds with SMARCA2 act | HEK293 GAL4-VP16 pG5luc reporter, luciferase luminescence; scaled: DMSO wells 0%, SAHA wells 100% | activation, % at 9.1 µM | hit rate 41% among 3,500 | AID 686939;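 active means activation above the solvent-only control well mean plus 3 SD, averaged across control plates, cut at about 5.2% in these data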
LXR ag: counter-screen for hcDAF-12 agonists: agonists of human LXR-beta; shares compounds with hcDAF12 agonist; HEK293 Gal4-LXR tk-luc reporter, luminescence, 24 h; normalized: DMSO 0%, positive control 100%; 3,400 tested, under 10 active; activation, % at 6.8 µM; AID 743027;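 active means mean percent activation of the reporter above a cutoff set as the average over tested compounds plus their standard deviation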
hcDAF12 ag: hcDAF-12 agonism, confirmation assay. HEK293 hcDAF-12 lit1-tk-luc reporter, luminescence; % of Δ7-dafachronic acid response. activation, % at 6.8 µM. shares compounds with hcDAF12 agonist. hit rate 61% among 3,400;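 active means mean activation across triplicate tests above the threshold derived from the earlier primary screen, cut at about 5.5% in these data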;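 further: 0% = DMSO only wells and 100% = 3 µM Δ7-dafachronic acid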
hgDAF12 ag: hgDAF-12 agonism, confirmation assay; shares compounds with hgDAF12 agonist; HEK293 GAL4-hgDAF12 luciferase reporter, agonist mode; percent of butyrate response; activation, % at 6.8 µM; hit rate 80% among 3,300; AID 743050;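 active means mean activation over triplicate wells above the hit cutoff derived from the earlier primary screen, cut at about 11% in these data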;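 further: 0% = DMSO low control and 100% = 2 mM sodium butyrate high control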
LXRb DAF12 ctr: LXR-beta agonism as DAF-12 counter-screen | activation, % at 6.8 µM | HEK293 Gal4-LXR luciferase reporter, 24 h | AID 743051 | 3,300 tested, under 10 active | shares compounds with hgDAF12 agonist;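 active means mean activation of the triplicate above a set limit carried over from the primary screen, none filed active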
Active calls of the source: *; · = no result shown.

SMILES	SMARCA2 act	ssDAF-12 act	DAX1 inh-1	hgDAF12 agonist	DAX1 inh-2	hcDAF12 agonist	SMARCA2 act conf	VP16 Luc act	hgDAF12 ag	LXRb DAF12 ctr	others
COc1ccc(C(CC(=O)Nc2nccs2)n2cccc2)cc1 (stereo not given)	8.1*	0.9*	2	16*	3	3	5	10.0*	16*	1
COc1ccc(-c2cc(C(=O)c3c(N)n(C)c(=O)n(C)c3=O)c3ccccc3n2)cc1	8.2*	1.7*	1	14*	2	5	8.8*	7.3*	10*	0
CCN(CC)S(=O)(=O)c1cccc(-c2nc3n(n2)Cc2ccccc2-3)c1	3	-2	1	3	0	0	·	·	·	·
O=C(NCc1ccccn1)c1ccccc1OCc1ccccc1Cl	-1	-1	0	0	1	-2	·	·	·	·
COCC(=O)N1CCC(Oc2ccc(C(=O)NC3CCOC(C)(C)C3)cc2)CC1 (stereo not given)	1	-1	0	1	-1	3	·	·	·	·
Fc1ccc(N/N=C/c2ccncc2)c(F)c1	2	-1	2	4	0	-1	·	·	·	·
COc1ccc(N=c2oc3ccc(OC)cc3cc2-c2nc3ccccc3[nH]2)cc1	14*	2.5*	2	15*	2	6.7*	3	9.9*	10*	0	LXR ag=0;hcDAF12 ag=5
CN(C)S(=O)(=O)c1ccc(C(=O)Nc2ccc3c(c2)CCC3)cc1	1	-1	0	1	0	0	·	·	·	·
O=C(CNC(=O)c1ccccc1F)c1ccccc1	10*	1.1*	2	17*	2	7.0*	5	9.6*	14*	1	LXR ag=1;hcDAF12 ag=5
O=C(COc1cccc(NC(=O)c2cccc([N+](=O)[O-])c2)c1)c1ccc(Br)cc1	-1	-2	-2	-1	0	-3	·	·	·	·
O=C(Nc1ccccc1)c1cc2ccccc2o1	13*	1.9*	3	19*	-1	13*	4	5	22*	1	LXR ag=2;hcDAF12 ag=17*
O=C(COc1cccc2cccnc12)Nc1nccs1	9.2*	1	1	14*	2	4	9.0*	12*	10*	1
C/C(=N/NC(=O)c1ccccc1)C(=O)O	-1	-1	1	-1	0	1	·	·	·	·
Cc1nc(NC(=O)/C=C/c2ccco2)sc1C	10*	-1	2	13*	3	1	7	7.6*	19*	1
O=c1c(-c2ccc(O)cc2)coc2cc(O)cc(O)c12	9.0*	0	3	17*	4.2*	3	14*	11*	10	0
COc1cc(OC)cc(-c2nc3ccccc3s2)c1	8.2*	1	1	17*	2	8.6*	11*	5	15*	1	LXR ag=1;hcDAF12 ag=13*
CCCn1c(=NC(=O)c2ccco2)c(C(=O)OCC)cc2c(=O)n3ccccc3nc21	13*	1	1	13*	2	4	4	2	0	0
CCOC(=O)/C(=N/O)C1=NC(C)(C)Cc2cc(C)c(C)cc21	2	-1	0	-2	2	-2	·	·	·	·
CCCCCCCn1c(C)nnc1-c1cnn(C)c1N	1	-1	0	3	0	-1	·	·	·	·
CNC(=O)C[C@H]1C(=O)N(CCc2ccccc2)C[C@@H]1Cc1ccccc1	-4	-1	2	0	2	2	·	·	·	·
Nc1c(Cl)ncnc1N/N=C/c1ccnc2ccccc12	3	-1	0	8	-1	0	·	·	·	·
Cc1cc(C)c2nc(-c3cccnc3)cc(C(=O)NC(C)c3cnn(C)c3C)c2c1 (stereo not given)	-2	-2	-3	0	0	-2	·	·	·	·
CSc1ccc(/C=N/NC(=O)c2cccc(O)c2)cc1	9.6*	0	4.1*	15*	-1	4	6	14*	18*	1
O=C(c1ccco1)N1CCc2ccccc21	8.5*	-1	3	14*	1	3	4	4	8	0
O=C(CNC(=O)c1cccs1)c1ccc(Cl)cc1	8.8*	1	2	15*	1	5	10*	12*	17*	1
SMILES	SMARCA2 act	ssDAF-12 act	DAX1 inh-1	hgDAF12 agonist	DAX1 inh-2	hcDAF12 agonist	SMARCA2 act conf	VP16 Luc act	hgDAF12 ag	LXRb DAF12 ctr	others
COc1ccc(NC(=S)N2CCN(S(=O)(=O)c3ccc(F)cc3)CC2)cc1	1	-1	1	0	1	-2	·	·	·	·
C/C(=N\NC(=O)c1cccs1)c1ccncc1	9.5*	1	1	15*	4	3	4	1	1	0
CC12COC3(C(=O)Nc4ccccc4)CC1CCC32C (stereo not given)	0	-1	0	-2	1	-1	·	·	·	·
C(=N\Nc1nc2ccccc2[nH]1)/c1c[nH]c2ccccc12	0	-1	-1	-4	-2	0	·	·	·	·
O=C(O)c1ccccc1C(=O)Nc1ccc(-c2csc(-c3ccccc3)n2)cc1	9.5*	-1	0	16*	1	1	5	9.5*	6	0
CN(C)Cc1ccc(-c2nc3cccc4c3n2CCNC4=O)cc1	1	-2	0	5	0	-3	·	·	·	·
COC(CNC(=O)c1ccc(CS(=O)(=O)c2ccc(Br)cc2)o1)OC	0	-1	0	-1	0	-1	·	·	·	·
O=C(c1ccccc1)c1ccc2c(c1)OCCOCCOCCO2	-4	-1	0	-2	2	0	·	·	·	·
C/C(=N\NC(=O)c1ccc(Cl)cc1)c1cccs1	8.4*	1.8*	4.4*	15*	0	4	20*	14*	18*	1
CCOc1ccc(S(=O)(=O)N2CCCCC2)cc1NC(=O)CSCc1c(C)noc1C	0	-1	-1	-3	0	-2	·	·	·	·
